The values below come from the supplement of paper PMC10849652.

Targets with a hit are over-represented here; the source holds about 7,900 in all. About 0.6% of all pairs of compound and target were hits.

UniProt Q13057, sequence (Q13057 whole entry, looked up): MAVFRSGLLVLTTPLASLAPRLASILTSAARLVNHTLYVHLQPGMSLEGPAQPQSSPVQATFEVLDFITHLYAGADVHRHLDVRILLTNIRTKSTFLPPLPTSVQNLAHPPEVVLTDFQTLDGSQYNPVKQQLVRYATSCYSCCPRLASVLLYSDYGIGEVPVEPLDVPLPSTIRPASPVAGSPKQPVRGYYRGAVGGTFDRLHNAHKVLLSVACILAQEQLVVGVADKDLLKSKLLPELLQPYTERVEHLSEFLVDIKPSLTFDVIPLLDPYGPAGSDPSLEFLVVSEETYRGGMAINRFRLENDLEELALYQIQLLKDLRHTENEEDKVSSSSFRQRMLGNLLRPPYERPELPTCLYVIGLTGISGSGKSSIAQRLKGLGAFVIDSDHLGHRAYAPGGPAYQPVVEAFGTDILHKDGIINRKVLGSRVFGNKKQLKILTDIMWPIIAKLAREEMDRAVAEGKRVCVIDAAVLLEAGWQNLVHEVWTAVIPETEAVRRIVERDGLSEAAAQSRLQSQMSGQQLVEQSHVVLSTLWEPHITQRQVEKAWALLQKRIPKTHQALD
UniProt Q14004, sequence (Q14004 whole entry, looked up): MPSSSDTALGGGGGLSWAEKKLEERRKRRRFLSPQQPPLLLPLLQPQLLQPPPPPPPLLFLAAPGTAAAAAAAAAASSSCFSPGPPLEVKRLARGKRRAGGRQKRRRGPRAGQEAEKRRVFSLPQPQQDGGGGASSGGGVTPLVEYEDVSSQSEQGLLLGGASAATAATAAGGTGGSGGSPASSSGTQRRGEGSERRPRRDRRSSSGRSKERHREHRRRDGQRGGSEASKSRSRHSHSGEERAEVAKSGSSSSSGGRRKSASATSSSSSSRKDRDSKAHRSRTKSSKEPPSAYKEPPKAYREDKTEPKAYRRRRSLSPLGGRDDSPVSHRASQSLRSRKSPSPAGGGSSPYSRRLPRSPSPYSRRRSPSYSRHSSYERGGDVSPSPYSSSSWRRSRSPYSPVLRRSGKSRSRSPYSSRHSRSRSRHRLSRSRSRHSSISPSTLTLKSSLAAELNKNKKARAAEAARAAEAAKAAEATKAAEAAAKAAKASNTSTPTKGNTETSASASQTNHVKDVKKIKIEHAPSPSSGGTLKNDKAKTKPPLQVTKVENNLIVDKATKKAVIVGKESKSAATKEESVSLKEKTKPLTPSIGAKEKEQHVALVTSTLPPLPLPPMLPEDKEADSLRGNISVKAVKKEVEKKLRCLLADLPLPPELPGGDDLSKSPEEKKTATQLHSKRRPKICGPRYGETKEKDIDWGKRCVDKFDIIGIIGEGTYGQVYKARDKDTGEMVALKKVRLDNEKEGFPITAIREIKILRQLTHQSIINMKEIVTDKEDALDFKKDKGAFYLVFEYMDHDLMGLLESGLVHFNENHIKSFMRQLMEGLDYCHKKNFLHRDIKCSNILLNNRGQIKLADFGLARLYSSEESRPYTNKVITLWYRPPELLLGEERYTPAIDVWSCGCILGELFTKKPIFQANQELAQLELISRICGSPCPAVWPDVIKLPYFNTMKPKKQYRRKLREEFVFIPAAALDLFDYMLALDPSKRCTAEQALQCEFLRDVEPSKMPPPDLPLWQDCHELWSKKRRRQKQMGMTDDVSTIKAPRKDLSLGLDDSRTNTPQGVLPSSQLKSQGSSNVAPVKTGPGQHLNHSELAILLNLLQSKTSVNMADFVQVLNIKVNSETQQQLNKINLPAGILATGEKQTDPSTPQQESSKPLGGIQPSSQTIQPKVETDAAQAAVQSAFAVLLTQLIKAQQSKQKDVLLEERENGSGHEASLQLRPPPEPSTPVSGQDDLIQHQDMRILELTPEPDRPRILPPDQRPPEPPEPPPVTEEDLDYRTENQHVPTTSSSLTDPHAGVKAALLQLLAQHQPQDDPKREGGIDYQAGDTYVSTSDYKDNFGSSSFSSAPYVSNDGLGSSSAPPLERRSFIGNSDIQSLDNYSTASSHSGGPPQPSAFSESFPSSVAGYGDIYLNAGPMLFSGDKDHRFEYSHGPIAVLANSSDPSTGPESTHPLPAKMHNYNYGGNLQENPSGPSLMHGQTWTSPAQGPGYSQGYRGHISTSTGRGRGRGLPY
UniProt Q8N163, sequence (Q8N163 whole entry, looked up): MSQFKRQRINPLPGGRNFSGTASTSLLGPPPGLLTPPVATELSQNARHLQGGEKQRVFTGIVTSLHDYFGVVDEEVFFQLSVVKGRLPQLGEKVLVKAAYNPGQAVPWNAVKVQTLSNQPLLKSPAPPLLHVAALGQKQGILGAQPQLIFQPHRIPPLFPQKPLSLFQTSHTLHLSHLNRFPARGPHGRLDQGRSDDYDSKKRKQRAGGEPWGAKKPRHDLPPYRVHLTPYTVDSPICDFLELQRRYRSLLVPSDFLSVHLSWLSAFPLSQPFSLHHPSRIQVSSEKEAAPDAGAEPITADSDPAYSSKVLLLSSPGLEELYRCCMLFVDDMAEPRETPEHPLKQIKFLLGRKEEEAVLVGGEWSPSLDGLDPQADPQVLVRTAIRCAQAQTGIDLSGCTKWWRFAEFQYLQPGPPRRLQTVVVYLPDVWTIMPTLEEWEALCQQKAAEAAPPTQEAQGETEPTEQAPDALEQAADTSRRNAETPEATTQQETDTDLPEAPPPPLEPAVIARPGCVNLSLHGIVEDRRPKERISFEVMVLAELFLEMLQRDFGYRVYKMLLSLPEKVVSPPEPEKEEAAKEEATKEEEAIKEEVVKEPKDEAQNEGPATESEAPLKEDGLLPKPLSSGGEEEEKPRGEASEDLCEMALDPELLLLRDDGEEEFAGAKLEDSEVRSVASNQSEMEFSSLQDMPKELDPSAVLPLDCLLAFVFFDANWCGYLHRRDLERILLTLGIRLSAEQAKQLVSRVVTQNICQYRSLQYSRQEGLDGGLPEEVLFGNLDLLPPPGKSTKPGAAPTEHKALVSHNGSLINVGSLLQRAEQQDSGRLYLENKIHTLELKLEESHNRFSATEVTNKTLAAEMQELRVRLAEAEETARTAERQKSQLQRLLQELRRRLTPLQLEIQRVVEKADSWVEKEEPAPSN
UniProt P51790, sequence (P51790 whole entry, looked up): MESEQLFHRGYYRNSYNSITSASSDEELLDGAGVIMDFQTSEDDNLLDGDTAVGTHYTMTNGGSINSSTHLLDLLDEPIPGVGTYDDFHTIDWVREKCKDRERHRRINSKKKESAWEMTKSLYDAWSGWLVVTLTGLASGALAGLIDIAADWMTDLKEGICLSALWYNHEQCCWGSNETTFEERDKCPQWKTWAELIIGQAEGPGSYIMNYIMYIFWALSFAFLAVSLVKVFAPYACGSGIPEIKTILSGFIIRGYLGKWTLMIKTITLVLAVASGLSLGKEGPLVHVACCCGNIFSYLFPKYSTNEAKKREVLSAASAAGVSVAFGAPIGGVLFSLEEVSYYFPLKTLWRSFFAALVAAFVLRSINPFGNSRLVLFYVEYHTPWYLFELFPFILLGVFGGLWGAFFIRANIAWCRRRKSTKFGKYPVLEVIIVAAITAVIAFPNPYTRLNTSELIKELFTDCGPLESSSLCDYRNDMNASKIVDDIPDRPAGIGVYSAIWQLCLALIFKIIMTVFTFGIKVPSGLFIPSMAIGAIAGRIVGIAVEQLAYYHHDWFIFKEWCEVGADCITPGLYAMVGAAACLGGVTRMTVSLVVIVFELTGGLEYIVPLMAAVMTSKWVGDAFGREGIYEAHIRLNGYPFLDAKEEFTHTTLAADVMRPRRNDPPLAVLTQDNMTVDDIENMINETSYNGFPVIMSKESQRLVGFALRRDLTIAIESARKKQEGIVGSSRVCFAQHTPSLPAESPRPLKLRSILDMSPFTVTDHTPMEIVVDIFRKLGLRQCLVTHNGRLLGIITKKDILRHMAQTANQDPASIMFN
UniProt P55211, sequence (P55211 whole entry, looked up): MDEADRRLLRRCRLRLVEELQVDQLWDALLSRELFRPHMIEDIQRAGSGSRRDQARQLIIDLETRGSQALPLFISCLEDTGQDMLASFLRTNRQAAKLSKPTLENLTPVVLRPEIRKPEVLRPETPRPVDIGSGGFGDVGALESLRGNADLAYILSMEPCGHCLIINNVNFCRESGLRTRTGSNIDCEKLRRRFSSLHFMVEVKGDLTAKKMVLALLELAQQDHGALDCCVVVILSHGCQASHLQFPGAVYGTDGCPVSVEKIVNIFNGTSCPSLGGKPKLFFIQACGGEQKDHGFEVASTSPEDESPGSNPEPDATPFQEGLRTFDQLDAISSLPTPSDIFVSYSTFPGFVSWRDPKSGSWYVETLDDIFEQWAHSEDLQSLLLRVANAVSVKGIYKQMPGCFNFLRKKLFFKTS
UniProt P19784, sequence (P19784 whole entry, looked up): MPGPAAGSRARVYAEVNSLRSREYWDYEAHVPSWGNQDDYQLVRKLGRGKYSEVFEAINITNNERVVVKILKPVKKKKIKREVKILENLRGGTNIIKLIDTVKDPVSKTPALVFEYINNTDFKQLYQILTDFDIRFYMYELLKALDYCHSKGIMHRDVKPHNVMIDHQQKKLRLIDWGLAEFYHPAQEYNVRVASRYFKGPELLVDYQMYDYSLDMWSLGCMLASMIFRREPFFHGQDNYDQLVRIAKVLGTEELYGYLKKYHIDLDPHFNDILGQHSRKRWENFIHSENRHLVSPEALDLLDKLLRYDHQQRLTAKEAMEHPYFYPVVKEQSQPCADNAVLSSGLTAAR
UniProt Q6NZI2, sequence (Q6NZI2 whole entry, looked up): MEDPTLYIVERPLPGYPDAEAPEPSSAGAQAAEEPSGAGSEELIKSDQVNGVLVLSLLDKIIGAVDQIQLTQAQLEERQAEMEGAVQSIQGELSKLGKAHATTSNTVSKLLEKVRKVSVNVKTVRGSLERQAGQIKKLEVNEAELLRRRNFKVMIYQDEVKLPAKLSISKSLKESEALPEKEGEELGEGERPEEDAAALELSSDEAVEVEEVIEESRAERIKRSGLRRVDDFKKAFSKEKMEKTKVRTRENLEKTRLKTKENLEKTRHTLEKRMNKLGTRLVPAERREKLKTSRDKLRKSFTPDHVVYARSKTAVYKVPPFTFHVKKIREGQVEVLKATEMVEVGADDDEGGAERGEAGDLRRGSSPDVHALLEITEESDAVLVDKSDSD

Compound in the experiment: CC1=C(C=C(C=C1)NC(=O)C2=CC(=CC=C2)C(C)(C)C#N)NC3=CC4=C(C=C3)N=CN(C4=O)C
Kind of experiment: log2 fold change, soluble protein after heating vs DMSO (PISA); higher = thermal stabilisation; K562 cells, 10 uM, 30 min; active = over 0.2 and 3.5 SD of the protein, either way, in both replicates (recomputed). In outline:
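Quantification of soluble protein used TMTpro 16plex LC-MS/MS, with channel sums equalised. Samples were the supernatant after 21,000xg for 90 min of pooled aliquots from K562 cells (2×10^6 cells/mL) treated with 10 μM compound for 30 min, heated for 3 min over 48°C-58°C, and extracted in PBS with 0.5% NP-40 at 4°C. Values, from duplicates, describe thermal stability against control samples on a log2 fold-change scale.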
Consider CDCA2 (UniProt Q69YH5), for which the log2 fold change is -0.134 (inactive).
With COPS8 (UniProt Q99627) the figure was 0.031 (inactive); with CASP9 (UniProt P55211), 0.103 (inactive).
With CNOT4 isoform 6 (UniProt O95628) the figure was -0.056 (inactive); with CNOT2 (UniProt Q9NZN8), -0.075 (inactive).
With CCAR2 isoform 2 (UniProt Q8N163) the figure was 0.032 (inactive).
Turning to COX6B1 (UniProt P14854), the log2 fold change was -0.006 (inactive).
With COPS3 (UniProt Q9UNS2) the figure was -0.008 (inactive); with CDAN1 (UniProt Q8IWY9), 0.039 (inactive).
With CRTC2 (UniProt Q53ET0) the figure was 0.055 (inactive); with COASY isoform 2 (UniProt Q13057), -0.002 (inactive); with CDC26 (UniProt Q8NHZ8), -0.026 (inactive).
CPSF1 (UniProt Q10570): the log2 fold change was -0.017 (inactive).
For CSNK2A2 (UniProt P19784), the log2 fold change was -0.037 (inactive).
As to CLCN3 isoform 2 (UniProt P51790), the log2 fold change was -0.055 (inactive).
Under CAVIN1 (UniProt Q6NZI2) stands 0.024 (inactive); under CBX5 (UniProt P45973), 0.051 (inactive).
With CAMK2G isoform 6 (UniProt Q13555) the figure was 0.048 (inactive); with CNTN4 (UniProt Q8IWV2), -0.053 (inactive); with CDK13 (UniProt Q14004), 0.045 (inactive).
On to CDK9 isoform 2 (UniProt P50750), for which the log2 fold change was 0.053 (inactive).
With CDKN2AIP (UniProt Q9NXV6) the figure was 0.046 (inactive).
